Screening data (PubChem BioAssay)
This is one part of a sample in which hits are shown more often than they occur.
DUX4 txn inh = inhibitors of DUX4-driven ZSCAN4 reporter expression, primary screen, 293T cells, Gaussia and Italica luciferase. AID 1224904, 2016. 293T-iDUX4 ZSCAN4-Gaussia luciferase reporter, 24 h; hits give low values. activity change, negative = inhibition, % (concentration not given with the values). hit rate 0.8% among 37,000;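 active means mean inhibition of at least 10% in the main channel, exceeding the control channel by a set limit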;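 further: 0% = median of neutral control wells and -100% = median of positive control wells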
Starred values were filed as active, the others as inactive; ! = a repeat was not active.

SMILES	DUX4 txn inh
C[C@H](CO)N1C[C@H](C)[C@@H](CN(C)C(=O)c2cc(Cl)cc(Cl)c2)OCc2ccccc2-c2c(n(C)c3ccccc23)C1=O	13.3
COc1ccc2c3c(n(C)c2c1)[C@@H](CO)N(CC1CC1)CC31CN(C(=O)c2ccccc2)C1	-32.1*
Cc1ccccc1S(=O)(=O)N1CCCCN2[C@H](CO)[C@@H](c3ccc(-c4cccc(F)c4)cc3)[C@H]2C1	-39.1*
O=C(O)C[C@@H]1C[C@H]2c3cc(NC(=O)C4CCC4)ccc3O[C@H]2[C@@H](CO)O1	2.9
O=C1N[C@@H](c2ccccc2)COCc2cnnn2CC[C@H]1Cc1ccc(C(F)(F)F)cc1	2.3
CCCC(=O)N1CCC2(CC1)CN(Cc1ccc(Cl)cc1)[C@H](CO)c1[nH]c3cc(OC)ccc3c12	-63.4*
Cn1cnc(S(=O)(=O)N2CCCCN3[C@H](C2)[C@H](c2ccc(-c4cccc(F)c4)cc2)[C@@H]3CO)c1	9.2
COc1cccc(CN2[C@@H]3CNC[C@H]2[C@H]3c2ccc(-c3ccccc3OC)cc2)c1	7.5
COc1ccc(C[C@H]2CCn3cc(nn3)COC[C@@H](Cc3ccccc3)NC2=O)cc1	3.3
Cc1cccc(-c2ccc([C@@H]3[C@H](CO)N4CCCCN(S(=O)(=O)c5ccccc5F)C[C@@H]34)cc2)c1	-5.1
N#Cc1cccc(-c2ccc(C3[C@@H]4CN(C(=O)c5ccncc5)C[C@H]3N4)cc2)c1 (stereo partly drawn)	1.2
C/C=C/c1ccc([C@H]2[C@@H](CNC(C)=O)N(C(=O)Cc3ccncc3)[C@H]2CO)cc1	-2.4
CC=Cc1ccc2n(c1=O)C[C@@H]1[C@@H](CO)[C@H](C(=O)N(C)C)[C@H]2N1CC1CCCC1 (mixture of isomers)	-3.0
COc1cccc(CN(C)C[C@H]2OCc3ccccc3-c3ccccc3C(=O)N([C@H](C)CO)C[C@H]2C)c1	-6.8
C/C=C/c1ccc([C@@H]2[C@@H](CO)N(C(=O)C3CC3)C23CN(S(=O)(=O)CC)C3)cc1	-3.3
O=S(=O)(c1ccc(-c2ccccc2)cc1)N1C[C@@H]2N[C@H](C1)C2c1ccc(-c2ccncc2)cc1 (stereo partly drawn)	-32.8*
CN(C)C(=O)c1ccc(-c2ccc(C3[C@@H]4CN(S(=O)(=O)Cc5ccccc5)C[C@H]3N4)cc2)cc1 (stereo partly drawn)	4.7
c1ncc(-c2ccc(C3[C@@H]4CN(Cc5ccc6c(c5)OCO6)C[C@H]3N4)cc2)cn1 (stereo partly drawn)	-3.5
C[C@@H]1CN([C@H](C)CO)C(=O)c2c(c3ccccc3n2C)-c2ccccc2CO[C@@H]1CN(C)Cc1cccc(C(F)(F)F)c1	-5.2
COc1ccccc1C(=O)Nc1ccc2c(c1)C(=O)N(C)[C@@H]1CC[C@@H](CC(=O)NCc3ccc(Cl)c(Cl)c3)O[C@H]1CO2	-3.9
O=S(=O)(c1ccccc1)N1[C@@H]2CNC[C@H]1C2c1ccc(-c2cccnc2)cc1 (stereo partly drawn)	-11.5*!
CC(C)CC#Cc1ccc([C@H]2[C@H](CO)N3C(=O)CN(C(=O)c4cccc(F)c4)C[C@@H]23)cc1	-37.7*
CCCN1[C@@H]2Cn3c(ccc(-c4ccccc4)c3=O)[C@H]1[C@@H](C(=O)NCCCN1CCOCC1)[C@@H]2CO	2.8
COc1ccc(NC(=O)Nc2ccc3c(c2)C(=O)N([C@@H](C)CO)C[C@H](C)[C@@H](CN(C)Cc2ccncc2)OCCCC[C@H](C)O3)cc1	1.1
COc1ccc2c3c(n(C)c2c1)[C@H](CO)N(Cc1ccc(F)cc1)CC31CN(C)C1	-4.9
SMILES	DUX4 txn inh
Cc1ccccc1S(=O)(=O)N1C[C@@H](O)COC[C@H]2O[C@@H](CC(=O)NCc3ccccc3Cl)CC[C@@H]21	-0.2
Cc1ccccc1S(=O)(=O)N(C)C[C@H]1OCc2ccccc2-c2c(n(C)c3ccccc23)C(=O)N([C@H](C)CO)C[C@@H]1C	-35.3*
O=C(C[C@@H]1C[C@H]2c3cc(NC(=O)CC4CC4)ccc3O[C@H]2[C@@H](CO)O1)NCc1cc(F)ccc1F	6.8
Cc1ccccc1S(=O)(=O)N1CCCCN2[C@H](CO)[C@@H](c3ccc(-c4cccnc4)cc3)[C@H]2C1	-5.1
COc1cccc(-c2ccc(C3[C@H]4CNC[C@@H]3N4S(=O)(=O)c3cn(C)cn3)cc2)c1 (stereo partly drawn)	13.6
CCCN1[C@@H]2Cn3c(ccc(-c4cccnc4)c3=O)[C@H]1[C@@H](C(=O)NCCc1cn(C)cn1)[C@@H]2CO	-5.7
Cc1ccc(-c2ccc(C3[C@@H]4CN(Cc5cccnc5)C[C@H]3N4)cc2)cc1 (stereo partly drawn)	-22.3*!
COc1ccc2c3c([nH]c2c1)[C@H](CO)N(C(=O)c1ccccn1)CC31CN(S(C)(=O)=O)C1	12.5
C/C=C/c1ccc([C@H]2[C@H](CO)N(C(=O)c3cnccn3)C23CN(C(=O)CC)C3)cc1	3.9
Cc1ccccc1S(=O)(=O)N1CCCCN2[C@H](C1)[C@H](c1ccc(-c3cccc(F)c3)cc1)[C@@H]2CO	-19.1*
O=C(C[C@H]1C[C@H]2c3cc(NC(=O)Cc4ccncc4)ccc3O[C@H]2[C@@H](CO)O1)NCc1cc(F)ccc1F	-21.3*
O=C(C[C@@H]1C[C@H]2c3cc(NC(=O)Cc4ccncc4)ccc3O[C@H]2[C@@H](CO)O1)NCCN1CCCCC1	4.4
Cc1ccc(S(=O)(=O)N2[C@@H]3CNC[C@H]2C3c2ccc(-c3cccnc3)cc2)cc1 (stereo partly drawn)	-0.5
CCS(=O)(=O)N1CC2(C1)[C@H](c1ccccc1)[C@H](CO)N2C(=O)c1ccccc1	14.1
COc1ccc2c3c(n(C)c2c1)[C@H](CO)NCC31CN(C(=O)c2ccc(F)cc2)C1	-2.5
CN1C(=O)c2cc(NC(=O)Cc3ccccc3)ccc2OC[C@H]2O[C@@H](CC(=O)NCc3ccc(Cl)cc3)CC[C@H]21	-0.6
CN(C)CC(=O)N1[C@@H](C#N)[C@H](c2ccccc2-c2cccc(C(=O)N(C)C)c2)[C@@H]1CO	14.2
CO[C@H]1CN(C)C(=O)c2cc(NC(=O)CC(F)(F)F)ccc2OC[C@H](C)N(S(=O)(=O)c2cn(C)cn2)C[C@H]1C	3.6
CC(=O)N1[C@@H]2c3ccc(-c4ccccc4)c(=O)n3C[C@H]1[C@H](CO)[C@H]2C(=O)NC1Cc2ccccc2C1	10.0
COc1ccc2c3c([nH]c2c1)[C@H](CO)N(Cc1cc(F)ccc1F)CC31CCN(C(=O)CN(C)C)CC1	-9.0
C[C@H]1CN([C@@H](C)CO)C(=O)CCCn2nncc2CO[C@H]1CN(C)Cc1ccc(C(=O)O)cc1	0.7
CCCC(=O)Nc1ccc2c(c1)OC[C@@H](C)N(CCc1ccccc1)C[C@@H](C)[C@@H](OC)CN(C)C2=O	-3.7
CN(C)C(=O)C[C@H]1C=C[C@H](NC(=O)Nc2cccc(F)c2)[C@H](CO)O1	4.7
C[C@@H]1CN([C@@H](C)CO)C(=O)CCCn2nncc2CO[C@@H]1CN(C)Cc1ccc(C(=O)O)cc1	2.7
O=C(C[C@H]1C[C@H]2c3cc(NC(=O)Cc4ccncc4)ccc3O[C@H]2[C@H](CO)O1)NCCc1ccccc1	-21.4*
